# Data taken from PubChem BioAssay (EPA / NIEHS).
# Where “and” joins values, the source holds several entries; their conditions need not be identical. Equal values may be shown once. Some compounds were tested as several samples or in several runs, with calls that do not always agree. Calls of active or inactive are those of the source. How the source made its calls: active means hit-call score of the fitted dose curve at least 0.9, where 1 is the maximum; inactive means score below 0.9.
# Read-out: Interleukin-1 alpha (IL1a), IL1A (gene 3552)
# Test: BSK_LPS_IL1a: BioMAP Diversity Plus: LPS Assay for Interleukin-1 alpha (IL1a) Biomarker Activity (AID 2283080)
# Details: primary human HUVEC with PBMC; actives raise or lower the signal
# Method in brief: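 Measured: IL-1 alpha via ELISA at 24 h in LPS-activated human umbilical vein endothelium–PBMC co-culture. Baseline: DMSO, bidirectional fitting.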
SMILES,outcome,AC50
O=C(O)C(F)(F)C(F)(F)C(F)(F)C(F)(F)F,inactive,
OCC(F)(F)C(F)(F)C(F)(F)C(F)(F)C(F)(F)C(F)(F)F,inactive,
C=C(C)C(=O)OCCC(F)(F)C(F)(F)C(F)(F)C(F)(F)C(F)(C(F)(F)F)C(F)(F)F,inactive,
O=P(O)(O)OCCC(F)(F)C(F)(F)C(F)(F)C(F)(F)C(F)(F)C(F)(F)F,inactive,
O=S(=O)(OCC(F)F)C(F)(F)F,inactive,
O=C(CC(=O)C(F)(F)C(F)(F)F)C(F)(F)F,inactive,
C=CC(=O)OCC(F)(F)C(F)(F)C(F)(F)C(F)(F)COC(=O)C=C,,20.2 µM (active) and 21.2 µM (active)
CCCCCCCCC(F)(F)C(F)(F)C(F)(F)C(F)(F)C(F)(F)C(F)(F)F,inactive,
N=C(N)C(F)(F)C(F)(F)C(F)(F)C(F)(F)C(F)(F)C(F)(F)C(F)(F)F,inactive,38.2 µM (active)
O=C(O)C(F)(F)C(F)(F)F,inactive,
FC(F)(I)C(F)(F)C(F)(F)C(F)(F)I,inactive,
FC(F)(F)C(F)(F)C(F)(F)C(F)(F)C(F)(F)C(F)(F)C(F)(F)C(F)(F)F,inactive,
FC(F)(F)C(F)(F)C(F)(F)N(C(F)(F)C(F)(F)C(F)(F)F)C(F)(F)C(F)(F)C(F)(F)F,inactive,
FC(F)(F)C(F)(F)CNCC(F)(F)C(F)(F)F,inactive,
FC(F)(F)C(F)(F)C(F)(F)C(F)(F)C(F)(F)C(F)(F)CCS,inactive,
O=C(O)C(F)(F)C(F)(F)C(F)(F)F,inactive,
O=C(O)C(F)(F)C(F)(F)C(F)(F)C(F)(F)C(F)(F)C(F)(F)C(F)(F)C(F)(F)Cl,inactive,
